Screens: PubChem BioAssay, several laboratories
SK-BR-3 tox 24h: SK-BR-3 proliferation inhibitors. 41,000 compounds, 0.47% hits. SK-BR-3 viability, CellTiter-Glo ATP luminescence, 24 h; active compounds read low. viability, % at 10 µM. AID 847;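 active means viability at or below the median of all test compounds minus 3 SD, in both replicates if run twice, cut at about 45% in these data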;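 further: 100% = median untreated cell wells and 0% = median positive control drug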
WNV NS2B-NS3 inh: inhibitors of West Nile virus NS2B-NS3 protease | P06935 | WNV NS2B-NS3 protease, fluorogenic substrate Ex360/Em465; active compounds read low | z-score (no concentration beside the values) | 65,000 compounds, 0.18% hits | AID 577; in the data active means z-score below about -3
MKP-1 inh: inhibitors of human MKP-1 phosphatase. P28562. recombinant MKP-1, OMFP hydrolysis fluorescence. inhibition, %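 (compounds tested at a single concentration somewhere between 10 and 100 µM)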. 65,000 compounds, 0.15% hits. AID 374;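 active means inhibition above about 50%, limit read from the data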;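 further: 0% = DMSO max control wells and 100% = wells with enzyme stopped by NaOH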
Hsp90 block: displaces geldanamycin probe from tumor Hsp90. NCI-N417 lysate Hsp90, Cy3B-geldanamycin FP displacement. AID 429. 64,000 compounds, 0.35% hits. inhibition, % at 30 µM;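 active means inhibition above 50%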;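 further: 0% = tracer plus lysate wells and 100% = tracer alone without lysate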
Cdc25B inh: inhibitors of human Cdc25B phosphatase. 65,000 compounds, 0.1% hits. inhibition, %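 (compounds tested at 10 µM final in the well)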. AID 368. recombinant Cdc25B, OMFP fluorescence Ex485/Em525; in the data active means inhibition above about 50%
Target sequence (P30305 whole entry, looked up): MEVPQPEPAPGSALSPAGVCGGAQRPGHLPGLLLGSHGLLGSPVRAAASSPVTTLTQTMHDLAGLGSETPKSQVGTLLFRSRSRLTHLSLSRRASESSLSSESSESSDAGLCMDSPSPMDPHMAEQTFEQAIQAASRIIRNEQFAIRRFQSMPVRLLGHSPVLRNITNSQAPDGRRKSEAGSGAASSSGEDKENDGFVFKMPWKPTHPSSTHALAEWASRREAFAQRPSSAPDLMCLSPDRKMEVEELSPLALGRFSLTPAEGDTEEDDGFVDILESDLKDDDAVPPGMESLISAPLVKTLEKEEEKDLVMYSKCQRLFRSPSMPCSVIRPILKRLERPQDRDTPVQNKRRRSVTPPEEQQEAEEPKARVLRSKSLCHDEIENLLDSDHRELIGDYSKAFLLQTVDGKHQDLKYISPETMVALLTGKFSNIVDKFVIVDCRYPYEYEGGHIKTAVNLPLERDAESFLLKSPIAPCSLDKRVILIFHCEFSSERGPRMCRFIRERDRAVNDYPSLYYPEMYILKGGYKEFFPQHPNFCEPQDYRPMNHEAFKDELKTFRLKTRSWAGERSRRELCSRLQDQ
Active calls of the source: *; nt = not tested or not shown; ! = not confirmed by another sample. Rows were chosen to be rich in hits. Some 1% of all compounds tested hit in one or more screens of this group.

SMILES | SK-BR-3 tox 24h | WNV NS2B-NS3 inh | MKP-1 inh | Hsp90 block | Cdc25B inh
COc1ccc2[nH]cc(C(=O)CN3CCN(C/C=C/c4ccccc4)CC3)c2c1 | 85 | -0.72 | -14 | -5 | -1
O/N=C1\CCCc2oc3c(c21)CCCC3 | 85 | -1.3 | 9 | nt | 0
CCOC(=O)C(CC(=O)O)N1CCCCC1 (stereo not given) | 85 | -3.1* | -22 | 0 | -32
N.N.N.N.N.N.N.N.N.N.N.N.N.N.O.O.[Cl-].[Cl-].[Cl-].[Cl-].[Cl-].[Cl-].[Ru+4].[Ru+5].[Ru+5] | nt | nt | nt | 30 | nt
COC(=O)c1c(NC(=O)C2CC2)sc2c1CCCC2 | nt | -3.6* | 9 | 0 | -6
COc1cc2c(=O)n(Cc3ccco3)c(=O)n(CC(=O)c3ccc(Br)cc3)c2cc1OC | 56 | -1.1 | 31 | 0 | 2
CSc1nc(N)c2ncn([C@@H]3O[C@H](COP(=O)(O)OP(=O)(O)OP(=O)(O)O)[C@H](O)C3O)c2n1 (stereo not given in full) | nt | nt | nt | 5 | nt
Cc1[nH]c2c(Cl)cccc2c(=O)c1CN1CCCC1 | 84 | 0.41 | -2 | -1 | 63*
COc1cc(NC(=O)c2cccs2)c(OC)cc1NC(=O)c1ccco1 | 92 | -0.83 | 6 | -1 | 2
C=CCn1c(NC(=O)c2ccccc2Cl)c(C#N)c2nc3ccccc3nc21 | 90 | -1.3 | 20 | 61* | 26
CC(C)COCC(CN(Cc1ccccc1)c1ccccc1)N1CCCC1 (stereo not given) | nt | nt | nt | 64* | nt
O=C(O)CCSc1nc2ccccc2s1 | 104 | -0.15 | -1 | 1 | -14
COc1ccc(C2=NO[C@@H]3C(=O)N(c4ccc5c(c4)OCCO5)C(=O)[C@H]23)cc1OC | 95 | 1.4 | -14 | 68* | 1
COc1ccc(CCNC(=O)CSc2nnc(CNc3ccc(Cl)cc3)o2)cc1OC | 123 | 0.38 | 2 | 1 | 6
CC1CCCC(NC(=O)c2cn(C)c3ccc(S(=O)(=O)N4CCCC4)cc3c2=O)C1C (stereo not given) | 69 | 2.1 | 37 | -2 | 6
COc1ccccc1-n1c(SCC(=O)N2CCOCC2)nc(O)c(Cc2ccccc2)c1=O | 94 | -8.6* | 4 | -3 | 8
COC(=O)/C(=C1/Oc2cc(C)oc(=O)c2S1)C(F)(F)F | 38* | -0.22 | -31 | 1 | 1
COc1ccc2c3c(cccc13)NN=C2C | nt | -4.5* | 12 | 86* | -5
O=c1[nH]cnc2[nH]ncc12 | 79 | 0.22 | 74* | 0 | -3
O=c1c2sc3nc(N4CCOCC4)c4c(c3c2ncn1Cc1ccco1)CCCC4 | 89 | -0.83 | -15 | -5 | -6
O=C(OCCN1C(=O)c2ccccc2C1=O)c1cc(S(=O)(=O)N2CCOCC2)ccc1F | nt | -3.1* | 19 | -2 | 0
O=S(=O)(Cc1ccc(Cl)cc1)Nc1ccc2c(c1)OCO2 | 82 | 0.52 | -3 | 56* | -2
COCCCNC(=O)CN(c1cccc(Cl)c1)S(C)(=O)=O | nt | 0.81 | 7 | 1 | -9
Cn1c(=O)c(NCCO)c2c3c(cccc31)C(=O)c1ccccc1-2 | nt | -1.2 | -18 | 135* | -4
Cc1cc(Cl)ccc1NC(=O)CSc1nnc(-c2ccncc2)n1Cc1ccco1 | 39* | -0.37 | 14 | nt | -14
SMILES | SK-BR-3 tox 24h | WNV NS2B-NS3 inh | MKP-1 inh | Hsp90 block | Cdc25B inh
CC1=C(C(=O)OC(C)C)C(c2cccs2)N2C(=O)CCSC2=N1 (stereo not given) | 103 | 0.04 | -6 | -5 | -12
COc1ccc(N2CCN(C(=O)c3cn(C)c(=O)c4c3c3ccccc3n4C)CC2)cc1 | 80 | -3.8* | 39 | 0 | -12
COc1cc(NC(=O)c2ccco2)c(OC)cc1NC(=O)CSc1nnc(-c2cccs2)n1C | 42* | -0.04 | 38 | -2 | -8
CCOc1ccccc1N1CCN(S(=O)(=O)c2cccc3nsnc23)CC1 | 80 | -0.81 | 3 | -9 | 3
COc1ccc(C2CC(=O)C3=C(C2)Nc2ncnn2C3c2ccccc2)cc1 (stereo not given) | 102 | -0.05 | -1 | 91* | -4
C=CCN1CCc2cc(O)c(O)cc2C(c2ccccc2)C1 (stereo not given) | nt | nt | nt | 56* | nt
COc1cc(NCCN(CC(C)C)CC(C)C)c2ncccc2c1 | nt | nt | nt | 22 | nt
COC(=O)c1ccc(Cn2cc(Cl)cn2)cc1 | 97 | -0.86 | 13 | -1 | -14
CS(=O)(=O)N(CC(=O)Nc1ccc2c(c1)OCO2)Cc1ccc(Cl)cc1 | 90 | -0.84 | 5 | 35 | -12
CC1=C(C(=O)OCC(C)C)C(c2ccc(F)cc2)NC(=O)N1 (stereo not given) | nt | -1.6 | 17 | 1 | 5
COC(=O)C1=C(C)N=C2SCCC(=O)N2C1c1cccs1 (stereo not given) | nt | -1.7 | 6 | -4 | 54*
CN(CCOc1ccc(C[C@H](Nc2ccccc2C(=O)c2ccccc2)C(=O)O)cc1)c1ccccn1 | nt | nt | nt | -4 | nt
Nc1nonc1N1CCCCC1 | 92 | -0.59 | -17 | 72* | 3
Nn1c(SCC(=O)Nc2ccc(F)cc2)nnc1-c1cccnc1 | nt | -0.73 | -4 | -5 | -4
